Data taken from PubChem BioAssay (NCATS).
Records with an inconclusive call do not appear. Activity calls are given as the source filed them. The call rests on the fitted dose curve; in most records, active means well fitted inhibition curve with a large enough effect; inconclusive means small, poorly fitted or top-dose-only effect; inactive means flat fitted curve, though single readings scatter.

Legend:
CRL-7250 = normal cell line; assay: Cytotoxic Profiling of Annotated Libraries Using Quantitative High-Throughput Screening (AID 1296008); settings: Five cell lines viability, CellTiter-Glo ATP luminescence, 48-72 h; max response: hits give low values; on max response: on the % scale 0 is the no-effect control and ±100 the full control effect
Summary of the method: (§1)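 Cytotoxicity was measured as CellTiter-Glo ATP luminescence, read after 10 min at room temperature. Compound treatment of the cells lasted 48 or 72 hr at 37 degrees Celsius in a qHTS format.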

HEK293 = assay: as above; settings: Five cell lines viability, CellTiter-Glo ATP luminescence, 48-72 h; max response: hits give low values
Summary of the method: as §1

HaCat [1] = assay: as above; settings: Five cell lines viability, CellTiter-Glo ATP luminescence, 48-72 h; max response: hits give low values
Summary of the method: as §1

KB-3-1 = assay: as above; settings: Five cell lines viability, CellTiter-Glo ATP luminescence, 48-72 h; max response: hits give low values
Summary of the method: as §1

NIH3T3 = assay: as above; settings: Five cell lines viability, CellTiter-Glo ATP luminescence, 48-72 h; max response: hits give low values
Summary of the method: as §1

HACAT [2] = assay: qHTS assay to identify novel small-molecules to repurpose for Merkel cell carcinoma treatment (AID 1296009); settings: MCC and control cell lines, CellTiter-Glo viability, 72 h; at 44.8 µM (top of the series) unless noted
Summary of the method: (§2)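 72 hr, 37 degree celsius; NPC 8-pt / MIPE 11-pt dose response; compound pinned in DMSO; CellTiter-Glo, 10 min RT, luminescence; normalized to no-cell and DMSO controls.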

HEK293T = assay: as above; settings: MCC and control cell lines, CellTiter-Glo viability, 72 h; series mostly up to 44.8 µM
Summary of the method: as §2
Further: nearly all actives have a fitted effect of over 60% in size.

Cn1cc(C=CC(=O)c2cccc(F)c2)cc1C=CC(=O)NO
inactive: max response (CRL-7250) -7.49% | outcome (HEK293) | outcome (HaCat [1]) | outcome (KB-3-1) | outcome (NIH3T3) | outcome (HACAT [2]) | Potency (HEK293T)

O=C(c1ccc(F)cc1)N1CCC[C@H](c2nc(-c3ccc(F)cc3)no2)C1
inactive: max response (CRL-7250) 3.37% | max response (HEK293) -0.935% | outcome (HaCat [1]) | outcome (NIH3T3) | outcome (HACAT [2])

CCCc1nc(C(C)(C)O)c(C(=O)O)n1Cc1ccc(-c2ccccc2-c2nn[nH]n2)cc1
inactive: outcome (CRL-7250) | outcome (HEK293) | outcome (HaCat [1]) | max response (KB-3-1) 0.595% | outcome (NIH3T3) | outcome (HACAT [2]) | Potency (HEK293T)
